# Reference: PubChem BioAssay (Tox21)
# Values without a mark were called inactive. Records with an inconclusive call do not appear. A call without a number means that no potency is given here. Activity calls are given as the source filed them. Calls come from the whole dose curve; as a rule, active = well fitted curve in the direction sought with a large enough effect in the repeat runs; inconclusive = weak or mixed curves; inactive = no such curve, though single readings can be large; an effect the other way counts as inactive or inconclusive.
# Tests used:
# [1] = A CellTox Green Cytotoxicity Assay to monitor cytotoxicity in HepG2 cells - 0 hour (AID 1224882); conditions: CellTox Green fluorescence; series mostly up to 76.8 µM; note: nearly all actives have a fitted effect of over 35% in size
# In short: (§1)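 HepG2 cells were seeded together with the CellTox Green dye at 600 cells/well, left 5 h at 37 C/5% CO2, then given compounds in DMSO. Fluorescence from dye bound to dead-cell DNA was read repeatedly over 40 h of treatment at 37 C.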
# [2] = A CellTox Green Cytotoxicity Assay to monitor cytotoxicity in HepG2 cells - 32 hour (AID 1224883); conditions: CellTox Green fluorescence; series mostly up to 76.8 µM; note: nearly all actives have a fitted effect of over 50% in size; note: potency is the fitted concentration of half-maximal effect
# In short: as §1
# [3] = A CellTox Green Cytotoxicity Assay to monitor cytotoxicity in HEK293 cells - 8 hour (AID 1224884); conditions: CellTox Green fluorescence; series mostly up to 76.8 µM; note: nearly all actives have a fitted effect of over 35% in size; note: potency is the fitted concentration of half-maximal effect
# In short: (§2)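 HEK293 cells premixed with CellTox Green dye were seeded at 600 cells/well and left 5 h at 37 C/5% CO2 before pin transfer of 23 nL compound in DMSO. Fluorescence from dye bound to dead-cell DNA was read during 40 h treatment.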
# [4] = qHTS RealTime-Glo MT Cell Viability Assay in HepG2 cells - 16 hour (AID 1224885); conditions: RealTime-Glo luminescence; series mostly up to 76.8 µM; note: nearly all actives have a fitted effect of over 50% in size; note: potency is the fitted concentration of half-maximal effect
# In short: (§3)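 qHTS, HepG2, 600 cells/well, RealTime-Glo (NanoLuc + prosubstrate) added with cells; 5 h preincubation; DMSO compound addition; 37 C; luminescence at 0/8/16/24/32/40 h.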
# [5] = qHTS RealTime-Glo MT Cell Viability Assay in HEK293 cells - 24 hour (AID 1224886); conditions: RealTime-Glo luminescence; series mostly up to 76.8 µM; note: nearly all actives have a fitted effect of over 50% in size; note: potency is the fitted concentration of half-maximal effect; for activity change, negative = cytotoxicity: top concentration of the series differs between compounds
# In short: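 Assay medium contained NanoLuc luciferase plus cell-permeant prosubstrate, added with HEK293 cells at 600 cells/well. After 5 h at 37 C/5% CO2 compounds were added; plates stayed at 37 C for 40 h with serial luminescence reads.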
# [6] = qHTS RealTime-Glo MT Cell Viability Assay in HEK293 cells - 8 hour (AID 1224887); conditions: RealTime-Glo luminescence; series mostly up to 76.8 µM; note: nearly all actives have a fitted effect of over 50% in size; note: potency is the fitted concentration of half-maximal effect; for activity change, negative = cytotoxicity: top concentration of the series differs between compounds
# In short: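 HEK293 cells mixed with RealTime-Glo reagents (NanoLuc plus cell-permeant prosubstrate) at 600 cells/well, preincubated 5 h at 37 C/5% CO2, then given 23 nL compound in DMSO. Nonlytic luminescence from viable cells was read at 0, 8, 16, 24, 32 and 40 h.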
# [7] = A CellTox Green Cytotoxicity Assay to monitor cytotoxicity in HEK293 cells - 16 hour (AID 1224888); conditions: CellTox Green fluorescence; series mostly up to 76.8 µM; note: nearly all actives have a fitted effect of over 35% in size; note: potency is the fitted concentration of half-maximal effect
# In short: as §2
# [8] = qHTS RealTime-Glo MT Cell Viability Assay in HepG2 cells - 0 hour (AID 1224889); conditions: RealTime-Glo luminescence; series mostly up to 76.8 µM; note: nearly all actives have a fitted effect of over 50% in size; note: potency is the fitted concentration of half-maximal effect
# In short: as §3
# [9] = A CellTox Green Cytotoxicity Assay to monitor cytotoxicity in HepG2 cells - 8 hour (AID 1224890); conditions: CellTox Green fluorescence; series mostly up to 76.8 µM; note: nearly all actives have a fitted effect of over 45% in size; note: potency is the fitted concentration of half-maximal effect
# In short: as §1
# [10] = qHTS assay to identify small molecule antagonists of the estrogen receptor alpha (ER-alpha) signaling pathway using the BG1 cell line in the presence of 0.1 nM 17-beta-estradiol - cell viability counter screen (AID 1259241); conditions: VM7Luc4E2 (BG1) viability, CellTiter-Fluor protease, 22 h, 0.1 nM estradiol agonist added; series mostly up to 92.4 µM; note: nearly all actives have a fitted effect of over 40% in size; note: potency is the fitted concentration of half-maximal effect
# In short: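 Live-cell protease activity (CellTiter-Fluor fluorescence, 30 min) was read in the same wells after VM7Luc4E2 cells had been exposed to compounds with 0.1 nM 17beta-estradiol for 22 hr at 37C.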
SMILES,Potency [1],Potency [2],Potency [3],Potency [4],Potency [5],Potency [6],Potency [7],Potency [8],Potency [9],Potency [10],cytotoxicity [1],cytotoxicity increase [2],cytotoxicity increase [3],"activity change, negative = cytotoxic [4]","activity change, negative = cytotoxicity [8]",cytotoxicity increase [9],"activity change, negative = cytotoxicity [10]"
Cc1cc(CCC(=O)OCCOCCOCCOC(=O)CCc2cc(C)c(O)c(C(C)(C)C)c2)cc(C(C)(C)C)c1O,inactive,inactive,inactive,inactive,inactive,33.8 µM (active),inactive,inactive,inactive,inactive,–,–,–,–,–,–,–
CCCCCCCCCCCC(=O)OCC(O)CO (configuration not stated),inactive,inactive,inactive,inactive,inactive,inactive,inactive,inactive,inactive,inactive,–,–,–,–,–,–,–
O=C(c1ccccc1)c1ccc(O)cc1,inactive,inactive,inactive,inactive,inactive,inactive,inactive,inactive,inactive,inactive,–,–,–,–,–,–,–
CC(=O)OCC(=O)[C@@]1(OC(C)=O)[C@@H](C)C[C@H]2[C@@H]3C[C@H](F)C4=CC(=O)C=C[C@]4(C)[C@@]3(F)[C@@H](O)C[C@@]21C,inactive,inactive,inactive,inactive,inactive,inactive,inactive,–,inactive,inactive,–,–,–,–,–,–,–
Oc1cccc2[nH]ccc12,inactive,inactive,inactive,inactive,inactive,inactive,inactive,inactive,inactive,inactive,–,–,–,–,–,–,–
O=C(NC(Cc1cc(=O)[nH]c2ccccc12)C(=O)O)c1ccc(Cl)cc1 (configuration not stated),inactive,inactive,inactive,inactive,inactive,inactive,inactive,inactive,inactive,inactive,–,–,–,–,–,–,–
O=C(NS(=O)(=O)/C=C/c1ccccc1)c1ccc(F)cc1Cl,inactive,54.9 µM (active),inactive,inactive,inactive,inactive,inactive,19.5 µM (active),inactive,inactive,–,–,–,–,–,–,–
CC(C)COC(=O)COc1cc(Cl)c(Cl)cc1Cl,inactive,inactive,inactive,inactive,inactive,inactive,inactive,inactive,inactive,inactive,–,–,–,–,–,–,–
CC(=O)OCC(C)C,inactive,inactive,inactive,inactive,inactive,inactive,inactive,inactive,inactive,inactive,–,–,–,–,–,–,–
C=C(C)C(=O)OCCC(F)(F)C(F)(F)C(F)(F)C(F)(F)C(F)(F)C(F)(F)F,inactive,inactive,inactive,inactive,inactive,inactive,inactive,inactive,inactive,inactive,–,–,–,–,–,–,–
CC(C)(C(=O)c1cccnc1)c1cccnc1,inactive,inactive,inactive,inactive,inactive,inactive,inactive,inactive,inactive,inactive,–,–,–,–,–,–,–
CC(C)C1CCC(C(=O)N[C@H](Cc2ccccc2)C(=O)O)CC1 (some centres not stated),inactive,inactive,inactive,inactive,inactive,inactive,inactive,inactive,inactive,inactive,–,–,–,–,–,–,–
Cc1ccc(S(=O)(=O)NC(=O)NC2CCCCC2)cc1,inactive,inactive,inactive,inactive,inactive,inactive,inactive,inactive,inactive,inactive,–,–,–,–,–,–,–
CCC(C)(C)C(=O)O,inactive,inactive,inactive,inactive,inactive,inactive,inactive,inactive,inactive,inactive,–,–,–,–,–,–,–
O=C1OC[C@H](Cc2cccc(O)c2)[C@H]1Cc1cccc(O)c1,inactive,inactive,inactive,inactive,inactive,inactive,inactive,inactive,inactive,inactive,–,–,–,–,–,–,–
CC(=O)Oc1cccc(O)c1,inactive,inactive,inactive,inactive,inactive,inactive,inactive,inactive,inactive,inactive,–,–,–,–,–,–,–
COc1ccc(C(=O)NCc2ccc(OCCN(C)C)cc2)cc1OC,inactive,inactive,inactive,inactive,inactive,inactive,inactive,inactive,inactive,inactive,–,–,–,–,–,–,–
COC(CC(C)CCCC(C)(C)O)OC (configuration not stated),inactive,inactive,inactive,inactive,inactive,inactive,inactive,inactive,inactive,inactive,–,–,–,–,–,–,–
N[C@@H](Cc1cc(I)c(O)c(I)c1)C(=O)O,inactive,inactive,inactive,inactive,inactive,inactive,inactive,inactive,inactive,inactive,–,–,–,–,–,–,–

SMILES,Potency [1],Potency [2],Potency [3],Potency [4],Potency [5],Potency [6],Potency [7],Potency [8],Potency [9],Potency [10],cytotoxicity [1],cytotoxicity increase [2],cytotoxicity increase [3],"activity change, negative = cytotoxic [4]","activity change, negative = cytotoxicity [8]",cytotoxicity increase [9],"activity change, negative = cytotoxicity [10]"
CC(=O)c1ccc[nH]1,inactive,inactive,inactive,inactive,inactive,inactive,inactive,inactive,inactive,inactive,–,–,–,–,–,–,–
COc1ccc(C)cc1,inactive,inactive,inactive,inactive,inactive,inactive,inactive,inactive,inactive,inactive,–,–,–,–,–,–,–
CCOC(=O)C(C)O (configuration not stated),inactive,inactive,inactive,inactive,inactive,inactive,inactive,inactive,inactive,inactive,–,–,–,–,–,–,–
CCN(Cc1cccc(S(=O)(=O)O)c1)c1ccc(C(=C2C=CC(=[N+](CC)Cc3cccc(S(=O)(=O)O)c3)C=C2)c2ccc(O)cc2S(=O)(=O)[O-])cc1,inactive,inactive,inactive,inactive,inactive,inactive,inactive,inactive,inactive,16.6 µM (active),–,–,–,–,–,–,–
CCCCCCC(O)CCCCCCCCCCC(=O)OC (configuration not stated),inactive,inactive,inactive,inactive,inactive,inactive,inactive,inactive,inactive,inactive,–,–,–,–,–,–,–
O[C@@H](CNC[C@H](O)[C@H]1CCc2cc(F)ccc2O1)[C@@H]1CCc2cc(F)ccc2O1,inactive,10.7 µM (active),23.9 µM (active),21.3 µM (active),19 µM (active),21.3 µM (active),26.8 µM (active),–,23.9 µM (active),inactive,–,–,–,–,–,–,–
Cc1ccc(Nc2c(F)cccc2Cl)c(CC(=O)O)c1,inactive,inactive,inactive,inactive,inactive,inactive,inactive,inactive,inactive,inactive,–,–,–,–,–,–,–
Cc1cccc(C)c1NC(=O)c1cc(S(N)(=O)=O)c(Cl)cc1O,inactive,inactive,inactive,inactive,inactive,inactive,inactive,inactive,inactive,inactive,–,–,–,–,–,–,–
C[C@@H]1C[C@H]2[C@@H]3CCC4=CC(=O)C=C[C@]4(C)[C@@]3(F)[C@@H](O)C[C@]2(C)[C@@]1(O)C(=O)COP(=O)(O)O,inactive,inactive,inactive,inactive,inactive,inactive,inactive,–,inactive,–,–,–,–,–,–,–,–
Cc1cn([C@H]2C[C@H](F)[C@@H](CO)O2)c(=O)[nH]c1=O,inactive,inactive,inactive,inactive,inactive,inactive,inactive,inactive,–,inactive,–,–,–,–,–,–,–
CC(C)(C)C(O)/C=C/c1ccc2c(c1)OCO2 (configuration not stated),inactive,inactive,inactive,inactive,inactive,inactive,inactive,inactive,inactive,inactive,–,–,–,–,–,–,–
CCN(CC)CCOc1ccccc1C(=O)CCc1ccccc1,inactive,inactive,inactive,inactive,10.7 µM (active),10.7 µM (active),inactive,inactive,inactive,inactive,–,–,–,–,–,–,–
CC(C)c1ccc(C#N)cc1,inactive,inactive,inactive,inactive,17.4 µM (active),inactive,inactive,inactive,inactive,inactive,–,–,–,–,–,–,–
O=C(O)CO,inactive,–,inactive,inactive,inactive,inactive,inactive,inactive,inactive,–,–,–,–,–,–,–,–
CCN(CC)CC(=O)Nc1c(C)cccc1C(=O)OC,inactive,–,inactive,inactive,inactive,inactive,inactive,inactive,inactive,inactive,–,–,–,–,–,–,–
O=CNNC=O,inactive,–,inactive,inactive,inactive,inactive,inactive,inactive,inactive,inactive,–,–,–,–,–,–,–
NC(=O)c1ccccc1[N+](=O)[O-],inactive,inactive,inactive,inactive,inactive,inactive,–,inactive,inactive,inactive,–,–,–,–,–,–,–
CCC(Cl)CC(Cl)C(Cl)C(Cl)C(Cl)C(C)Cl (configuration not stated),–,–,–,–,–,–,–,–,–,–,0.838% [at 15.8 µM],1.37% [at 15.8 µM],24.2% [at 15.8 µM],-2.19% [at 15.8 µM],1.09% [at 15.8 µM],7.16% [at 15.8 µM],0.764% [at 19 µM]
